Source: PubChem BioAssay AID1159580 (chemical genetic matrix, 2015)
Where “and” joins values, the source holds several entries; their conditions need not be identical. Equal values may be shown once. Out of some 5,500 compounds screened, about 2,000 (36%) were called active. Roughly 18% stayed inconclusive and do not appear here. No stated cut-off is given here; in the data, active means normalized growth mostly below about 0.91 (no sharp cut-off); inconclusive means no clear call, values can overlap the other calls; inactive means mostly above about 0.92. The list shows a part of the results.

Assay: chemical genetic growth profiling, strain panel (AID 1159580);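 further: tested at 20 µM; growth read once vehicle control cultures reached saturation at 30 °C; 1 = growth at the plate median or of vehicle wells; lower values mean less growth of the strain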
Details: S. cerevisiae deletion strains, growth OD

Measured: normalized growth

NC(=O)NCCCC(N)C(=O)O (configuration not stated)
inactive: locus YAL013W, strain DEP1, hits give low values 1.01 | locus YAL021C, strain ccr4, hits give low values 0.962 | locus YAL026C, strain drs2, hits give low values 1.01 | locus YAL030W, strain snc1, hits give low values 1.01 | locus YBL061C, strain skt5, hits give low values 1.01 | locus YBR009C, strain hhf1, hits give low values 1.05 | locus YBR021W, strain FUR4, hits give low values 1.01 | locus YBR023C, strain chs3, hits give low values 1.01 | locus YBR171W, strain sec66, hits give low values 0.99 | locus YBR229C, strain ROT2, hits give low values 1.01 | locus YBR231C, strain swc5, hits give low values 1.03 | locus YBR279W, strain paf1, hits give low values 1.01 | locus YCL011C, strain gbp2, hits give low values 0.996 | locus YCL016C, strain dcc1, hits give low values 1 | locus YCL029C, strain bik1, hits give low values 0.998 | locus YCL061C, strain MRC1, hits give low values 0.992 | locus YCL069W, strain vba3, hits give low values 0.996 | locus YCR088W, strain abp1, hits give low values 0.995 | locus YDL005C, strain med2, hits give low values 0.996 | locus YDL035C, strain GPR1, hits give low values 1.03 | locus YDL040C, strain nat1, hits give low values 1 | locus YDL074C, strain BRE1, hits give low values 1.06 | locus YDL101C, strain DUN1, hits give low values 1.03 | locus YDL134C, strain PPH21, hits give low values 1.02 | locus YDL185W, strain tfp1, hits give low values 0.994 | locus YDL192W, strain arf1, hits give low values 0.993 | locus YDR001C, strain nth1, hits give low values 0.989 | locus YDR069C, strain doa4, hits give low values 1.02 | locus YDR101C, strain arx1, hits give low values 0.988 | locus YDR137W, strain rgp1, hits give low values 0.986 | locus YDR150W, strain NUM1, hits give low values 1.02 | locus YDR159W, strain sac3, hits give low values 1.04 | locus YDR162C, strain NBP2, hits give low values 1.04 | locus YDR195W, strain ref2 1.02 | locus YDR297W, strain sur2, hits give low values 1.01 | locus YDR318W, strain mcm21, hits give low values 0.983 | locus YDR334W, strain swr1, hits give low values 0.982 | locus YDR335W, strain msn5, hits give low values 0.993 | locus YDR388W, hits give low values 0.992 | locus YDR392W, strain spt3, hits give low values 0.96 | locus YDR502C, strain sam2, hits give low values 0.993 | locus YEL003W, strain gim4, hits give low values 0.994 | locus YEL037C, strain rad23, hits give low values 0.995 | locus YEL061C, strain CIN8 (second series), hits give low values 0.999 | locus YEL061C, strain CIN8, hits give low values 1.01 | locus YER015W, strain faa2, hits give low values 1 | locus YER016W, strain bim1, hits give low values 1.01 | locus YER110C, hits give low values 0.988 | locus YER111C, strain swi4, hits give low values 1 | locus YER155C, strain BEM2 (second series), hits give low values 1.04 | locus YER155C, strain BEM2, hits give low values 1.01 | locus YER167W, strain BCK2, hits give low values 1.04 | locus YFR010W, strain ubp6, hits give low values 0.982 | locus YGL078C, strain dbp3, hits give low values 1 | locus YGL086W, strain mad1, hits give low values 0.997 | locus YGL167C, strain pmr1, hits give low values 1.03 | locus YGL173C, strain kem1, hits give low values 1 | locus YGL227W, strain vid30, hits give low values 0.998 | locus YGL240W, strain doc1, hits give low values 1.07 | locus YGL248W, strain PDE1, hits give low values 1.01 | locus YGL253W, strain hxk2, hits give low values 1 | locus YGR078C, strain PAC10, hits give low values 1.05 | locus YGR135W, strain pre9, hits give low values 1 | locus YGR229C, strain SMI1, hits give low values 1.02 | locus YGR252W, strain gcn5, hits give low values 0.98 | locus YHR013C, strain ard1, hits give low values 1.01 | locus YHR027C, strain rpn1, hits give low values 0.997 | locus YHR030C, strain SLT2, hits give low values 1.01 | locus YHR079C, strain IRE1 (second series), hits give low values 0.977 | locus YHR079C, strain IRE1, hits give low values 0.992 | locus YHR094C, strain hxt1, hits give low values 0.995 | locus YHR129C, strain ARP1, hits give low values 1.04 | locus YHR142W, strain chs7, hits give low values 0.93 | locus YHR200W, strain rpn10, hits give low values 0.994 | locus YIL066C, strain RNR3, hits give low values 1.02 | locus YIL073C, strain SPO22, hits give low values 1.01 | locus YIL125W, strain kgd1, hits give low values 0.987 | locus YIR030C, strain dcg1, hits give low values 0.993 | locus YJL092W, strain hpr5, hits give low values 0.979 | locus YJL095W, strain BCK1 (second series), hits give low values 1.01 | locus YJL095W, strain BCK1, hits give low values 1.05 and 1.01 | locus YJL115W, strain asf1, hits give low values 0.988 | locus YJL129C, strain trk1, hits give low values 0.973 | locus YJL134W, strain LCB3, hits give low values 1.01 | locus YJL154C, strain vps35, hits give low values 0.997 | locus YJL164C, strain tpk1, hits give low values 0.981 | locus YJL166W, strain qcr8, hits give low values 1.01 | locus YJL168C, strain set2, hits give low values 1 | locus YJL187C, strain SWE1 (second series), hits give low values 1.02 | locus YJL187C, strain SWE1, hits give low values 1 | locus YJR043C, strain POL32, hits give low values 1.03 | locus YJR066W, strain TOR1, hits give low values 0.964
